# Results from PMC7862700, “An all-to-all approach to the identification of sequence-specific readers for epigenetic DNA modifications on cytosine”.
# Tests used:
# Assay in all cases: DAPPL (digital affinity profiling via proximity ligation, sequencing); 10 mM Tris-HCl pH 7.5, 50 mM NaCl, 1 mM DTT, 4% glycerol, room temperature, 30 min; GST-TFs on glutathione beads, 16-mer random dsDNA library, 0.1% formaldehyde crosslink after washing; high values mean tight binding
# FEV = molecular target: T1, FEV (Homo sapiens, UniProt Q99581 1-238); settings: protein: recombinant; tags: N-terminal GST; dsDNA, one strand shown
# T1 sequence: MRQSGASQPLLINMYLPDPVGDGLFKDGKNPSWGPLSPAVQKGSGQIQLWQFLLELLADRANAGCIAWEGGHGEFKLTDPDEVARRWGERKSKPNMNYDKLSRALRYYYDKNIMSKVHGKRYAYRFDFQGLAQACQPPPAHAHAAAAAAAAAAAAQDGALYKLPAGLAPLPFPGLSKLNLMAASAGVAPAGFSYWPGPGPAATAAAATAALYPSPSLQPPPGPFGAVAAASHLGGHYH
# Procedure, shortened: (§1)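 Human transcription factors fused to GST were expressed in yeast, captured on glutathione beads, given DNA barcodes and pooled with a GST-only negative control. Pools were incubated with 200 nmole of a 16-mer random double-stranded DNA library in Tris/NaCl/DTT/glycerol buffer at room temperature for 30 min. They were then washed, crosslinked with 0.1% formaldehyde, proximity-ligated (BsaI/T4 ligase, 1 h, 37 °C), PCR-amplified and sequenced on an Illumina NextSeq500. Binding signal is each 6-mer's read frequency for a factor divided by its frequency for the GST control.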
# ETV5 = ETV5 (Homo sapiens, UniProt P41161 1-510); settings: protein: recombinant; tags: N-terminal GST; dsDNA, one strand shown
# ETV5, sequence (P41161 whole entry): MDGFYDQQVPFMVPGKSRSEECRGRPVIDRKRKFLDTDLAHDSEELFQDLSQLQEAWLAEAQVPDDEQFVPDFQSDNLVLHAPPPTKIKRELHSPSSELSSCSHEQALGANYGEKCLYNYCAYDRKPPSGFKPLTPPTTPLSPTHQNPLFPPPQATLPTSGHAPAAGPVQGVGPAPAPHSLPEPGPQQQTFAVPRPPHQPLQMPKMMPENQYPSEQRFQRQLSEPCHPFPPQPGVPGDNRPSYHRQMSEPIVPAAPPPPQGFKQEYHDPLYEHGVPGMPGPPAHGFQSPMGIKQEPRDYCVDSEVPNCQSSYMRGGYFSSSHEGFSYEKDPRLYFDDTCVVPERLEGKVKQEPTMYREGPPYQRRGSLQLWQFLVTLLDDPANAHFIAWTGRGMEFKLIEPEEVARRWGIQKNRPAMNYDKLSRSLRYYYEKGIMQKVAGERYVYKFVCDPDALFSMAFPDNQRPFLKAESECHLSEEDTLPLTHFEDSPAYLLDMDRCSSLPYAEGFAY
# Procedure, shortened: as §1
# HSF1 = HSF1 (Homo sapiens, UniProt Q00613 1-529); settings: protein: recombinant; tags: N-terminal GST; chain copies: 3; dsDNA, one strand shown
# HSF1, sequence (Q00613 whole entry): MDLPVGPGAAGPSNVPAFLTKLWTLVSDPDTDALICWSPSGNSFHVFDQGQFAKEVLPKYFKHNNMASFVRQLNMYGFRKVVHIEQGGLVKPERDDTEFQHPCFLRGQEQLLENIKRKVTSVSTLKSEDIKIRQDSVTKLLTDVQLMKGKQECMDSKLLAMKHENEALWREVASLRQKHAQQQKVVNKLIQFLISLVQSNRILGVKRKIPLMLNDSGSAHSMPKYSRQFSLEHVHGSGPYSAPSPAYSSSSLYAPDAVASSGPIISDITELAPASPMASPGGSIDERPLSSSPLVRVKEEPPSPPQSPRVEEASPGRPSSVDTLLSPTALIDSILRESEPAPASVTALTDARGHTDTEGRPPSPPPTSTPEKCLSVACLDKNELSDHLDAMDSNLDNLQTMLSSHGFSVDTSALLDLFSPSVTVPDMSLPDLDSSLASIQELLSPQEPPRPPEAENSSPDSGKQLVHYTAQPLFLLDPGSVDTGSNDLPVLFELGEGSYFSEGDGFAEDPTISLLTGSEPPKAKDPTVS
# Procedure, shortened: as §1
# SPIC = molecular target: T2, SPIC (Homo sapiens, UniProt Q8N5J4 1-248); settings: protein: recombinant; tags: N-terminal GST; dsDNA, one strand shown
# T2 sequence: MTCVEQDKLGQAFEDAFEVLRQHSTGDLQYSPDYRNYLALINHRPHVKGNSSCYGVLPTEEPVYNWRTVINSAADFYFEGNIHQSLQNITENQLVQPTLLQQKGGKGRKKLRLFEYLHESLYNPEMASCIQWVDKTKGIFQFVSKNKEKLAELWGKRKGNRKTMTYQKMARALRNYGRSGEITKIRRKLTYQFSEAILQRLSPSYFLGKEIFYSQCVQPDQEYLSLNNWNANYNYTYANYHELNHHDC
# Procedure, shortened: as §1
# ELF4 = ELF4 (Homo sapiens, UniProt Q99607 1-663); settings: protein: recombinant; tags: N-terminal GST; dsDNA, one strand shown
# ELF4, sequence (Q99607 whole entry): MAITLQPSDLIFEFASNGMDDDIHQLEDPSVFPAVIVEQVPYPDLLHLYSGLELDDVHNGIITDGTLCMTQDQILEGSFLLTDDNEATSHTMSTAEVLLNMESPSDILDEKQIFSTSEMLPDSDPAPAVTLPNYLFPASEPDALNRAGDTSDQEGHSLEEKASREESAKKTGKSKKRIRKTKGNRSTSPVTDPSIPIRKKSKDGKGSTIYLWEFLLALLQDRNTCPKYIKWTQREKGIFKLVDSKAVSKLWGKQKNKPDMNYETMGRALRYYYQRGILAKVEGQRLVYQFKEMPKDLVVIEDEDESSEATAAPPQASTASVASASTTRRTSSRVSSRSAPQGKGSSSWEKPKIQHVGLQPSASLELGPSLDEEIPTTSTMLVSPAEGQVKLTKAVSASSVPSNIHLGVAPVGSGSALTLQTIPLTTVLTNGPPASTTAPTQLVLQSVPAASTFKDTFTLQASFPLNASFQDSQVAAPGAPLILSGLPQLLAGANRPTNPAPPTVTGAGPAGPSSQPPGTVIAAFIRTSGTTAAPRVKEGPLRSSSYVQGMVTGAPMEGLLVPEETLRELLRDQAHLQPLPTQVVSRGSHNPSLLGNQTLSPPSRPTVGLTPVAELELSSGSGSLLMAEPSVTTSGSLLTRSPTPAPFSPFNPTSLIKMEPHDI
# Procedure, shortened: as §1
# ELK4 = molecular target: T3, ELK4 (Homo sapiens, UniProt P28324-2 1-405); settings: protein: recombinant; tags: N-terminal GST; dsDNA, one strand shown
# T3 sequence: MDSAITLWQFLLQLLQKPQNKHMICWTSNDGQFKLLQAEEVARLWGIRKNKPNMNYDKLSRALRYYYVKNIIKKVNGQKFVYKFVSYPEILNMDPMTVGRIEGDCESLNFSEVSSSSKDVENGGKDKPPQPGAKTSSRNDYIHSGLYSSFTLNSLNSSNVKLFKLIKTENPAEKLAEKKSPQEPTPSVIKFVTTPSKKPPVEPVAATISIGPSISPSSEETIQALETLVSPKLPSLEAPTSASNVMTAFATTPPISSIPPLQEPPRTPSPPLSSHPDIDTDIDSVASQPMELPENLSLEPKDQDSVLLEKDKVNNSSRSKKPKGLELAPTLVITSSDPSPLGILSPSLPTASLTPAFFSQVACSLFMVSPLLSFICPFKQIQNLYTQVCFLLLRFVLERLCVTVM
# Procedure, shortened: as §1
# ETV2 = molecular target: T4, ETV2 (Homo sapiens, UniProt O00321 1-342); settings: protein: recombinant; tags: N-terminal GST; dsDNA, one strand shown
# T4 sequence: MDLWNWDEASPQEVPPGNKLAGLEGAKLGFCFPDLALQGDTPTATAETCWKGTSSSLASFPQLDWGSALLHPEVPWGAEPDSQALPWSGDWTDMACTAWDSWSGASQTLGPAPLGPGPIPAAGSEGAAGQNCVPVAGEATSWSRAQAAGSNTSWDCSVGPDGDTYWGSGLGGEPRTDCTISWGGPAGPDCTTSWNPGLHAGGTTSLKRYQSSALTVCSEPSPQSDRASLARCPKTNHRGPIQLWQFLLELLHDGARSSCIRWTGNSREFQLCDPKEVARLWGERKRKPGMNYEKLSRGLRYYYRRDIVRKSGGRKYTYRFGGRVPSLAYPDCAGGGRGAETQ
# Procedure, shortened: as §1
# ELF3 = molecular target: T5, ELF3 (Homo sapiens, UniProt P78545 1-371); settings: protein: recombinant; tags: N-terminal GST; dsDNA, one strand shown
# T5 sequence: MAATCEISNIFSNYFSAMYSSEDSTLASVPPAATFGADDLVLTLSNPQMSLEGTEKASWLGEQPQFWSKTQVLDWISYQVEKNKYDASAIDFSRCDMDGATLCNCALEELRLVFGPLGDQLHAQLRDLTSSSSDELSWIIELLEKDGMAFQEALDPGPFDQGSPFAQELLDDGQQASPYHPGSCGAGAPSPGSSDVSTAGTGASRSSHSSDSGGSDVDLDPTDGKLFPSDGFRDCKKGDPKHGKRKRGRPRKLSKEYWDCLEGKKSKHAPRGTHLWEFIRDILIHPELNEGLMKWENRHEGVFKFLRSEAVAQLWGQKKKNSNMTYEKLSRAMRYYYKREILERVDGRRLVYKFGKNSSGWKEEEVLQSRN
# Procedure, shortened: as §1
# CRX = CRX (Homo sapiens, UniProt O43186 1-299); settings: protein: recombinant; tags: N-terminal GST; dsDNA, one strand shown
# CRX, sequence (O43186 whole entry): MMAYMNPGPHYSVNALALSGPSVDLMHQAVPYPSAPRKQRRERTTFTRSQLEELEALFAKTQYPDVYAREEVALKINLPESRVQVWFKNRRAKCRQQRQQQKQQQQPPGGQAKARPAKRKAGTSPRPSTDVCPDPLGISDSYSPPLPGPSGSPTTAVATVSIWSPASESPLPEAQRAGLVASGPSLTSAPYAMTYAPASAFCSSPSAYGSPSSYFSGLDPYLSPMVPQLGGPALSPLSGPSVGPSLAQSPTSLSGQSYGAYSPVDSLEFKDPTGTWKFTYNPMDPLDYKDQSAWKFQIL
# Procedure, shortened: as §1
# ETV1 = ETV1 (Homo sapiens, UniProt P50549 1-477); settings: protein: recombinant; tags: N-terminal GST; dsDNA, one strand shown
# ETV1, sequence (P50549 whole entry): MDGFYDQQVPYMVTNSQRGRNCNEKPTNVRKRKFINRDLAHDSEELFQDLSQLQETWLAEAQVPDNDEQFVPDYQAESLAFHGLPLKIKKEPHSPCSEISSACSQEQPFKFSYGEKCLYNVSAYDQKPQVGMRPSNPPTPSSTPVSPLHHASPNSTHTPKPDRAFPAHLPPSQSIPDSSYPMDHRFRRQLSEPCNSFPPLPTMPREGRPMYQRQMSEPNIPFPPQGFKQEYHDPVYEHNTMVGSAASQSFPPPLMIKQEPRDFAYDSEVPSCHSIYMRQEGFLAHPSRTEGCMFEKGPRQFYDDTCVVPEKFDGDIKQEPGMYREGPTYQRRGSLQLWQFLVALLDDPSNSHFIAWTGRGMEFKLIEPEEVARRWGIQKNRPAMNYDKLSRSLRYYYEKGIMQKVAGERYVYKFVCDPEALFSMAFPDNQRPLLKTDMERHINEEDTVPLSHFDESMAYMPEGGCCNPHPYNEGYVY
# Procedure, shortened: as §1
sequence,measurement,setting,value
ATTATA,binding signal,FEV,"1.32 fold enrichment (6-mer frequency, TF over GST control)"
same,binding signal,ETV5,"1.29 fold enrichment (6-mer frequency, TF over GST control)"
same,binding signal,HSF1,"2.05 fold enrichment (6-mer frequency, TF over GST control)"
same,binding signal,SPIC,"1.36 fold enrichment (6-mer frequency, TF over GST control)"
same,binding signal,ELF4,"1.24 fold enrichment (6-mer frequency, TF over GST control)"
same,binding signal,ELK4,"1.29 fold enrichment (6-mer frequency, TF over GST control)"
same,binding signal,ETV2,"1.42 fold enrichment (6-mer frequency, TF over GST control)"
same,binding signal,ELF3,"1.39 fold enrichment (6-mer frequency, TF over GST control)"
same,binding signal,CRX,"3.2 fold enrichment (6-mer frequency, TF over GST control)"
same,binding signal,ETV1,"1.3 fold enrichment (6-mer frequency, TF over GST control)"
